In PubChem BioAssay AID624418 (National Center for Advancing Translational Sciences (NCATS), 2012):
Out of some 410,000 compounds screened, about 530 (0.13%) were called active. Roughly 5% stayed inconclusive and do not appear here. Calls come from the whole dose curve; as a rule, active = well fitted inhibition curve with a large enough effect; inconclusive = small, poorly fitted or top-dose-only effect, or another doubt; inactive = no such curve, though single readings can be large or run the other way. The full list was thinned out, with actives kept by preference.

Assay: qHTS of GLP-1 Receptor Inverse Agonists: Cytotox Screen;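 note: loss of luciferase light is scored as toxicity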
Settings: HEK293 cAMP-luciferase reporter cells, luminescence, 24 h; series mostly up to 38.3 µM; activity change, negative = inhibition: at the top concentration
In short: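 To flag toxic compounds, the library was rerun on cells for 24 hr at 37 deg C and 5% CO2. Viability-linked luminescence was captured 12 min after adding luciferase detection reagent.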
% is set by controls: 0 for no effect and ±100 for the full control effect; potency is the fitted concentration of half-maximal effect.

Row | SMILES | activity change, negative = inhibition | Potency
1 | CC(C)CC(=O)NCC(c1ccc2c(c1)OCO2)N1CCN(c2ccc(F)cc2)CC1 (stereo not drawn) | 0.505% (inactive) | –
2 | O=C(c1ccc(C(F)(F)F)cc1)N1CCC(c2nc(-c3ccc(S(=O)(=O)N4CCCC4)cc3)no2)CC1 | -10.9% (inactive) | –
3 | COc1cccc(-c2nc(S(=O)(=O)c3ccc(C)cc3)c(NCc3ccccc3)o2)c1 | 0% (inactive) | –
4 | CCOC(=O)c1ccc(NC(=O)c2ncn(-c3ccccc3)n2)cc1 | 1.46% (inactive) | –
5 | CC(C)(C)C1CCc2c(sc(NC(=O)c3ccccc3F)c2C(=O)N2CCCCC2)C1 (stereo not drawn) | -15.3% (inactive) | –
6 | COc1ccc(C2CC(=O)Nc3c2c(=O)nc2c(C)cccn32)cc1OC (stereo not drawn) | -5.18% (inactive) | –
7 | CC/C(=N\NC(=S)NC(C)C)c1ccc(OC(F)F)cc1 | – | 4.47 µM (active)
8 | COc1ccc(NC(=O)C(c2ccccc2)N2Cc3ccccc3C2=O)cc1 (stereo not drawn) | 3.88% (inactive) | –
9 | CCc1ccccc1N1CN(Cc2ccco2)CNC1=S | 1.02% (inactive) | –
10 | Cc1ccc2nc(COc3ccccc3NC(=O)Nc3ccc(F)c(Cl)c3)cc(=O)n2c1 | 0.117% (inactive) | –
11 | CCOC(=O)c1[nH]c(C)c(CCC(=O)NCc2ccccc2C)c1C | 2.99% (inactive) | –
12 | Cc1cccc(NC(=O)N2CCN(C)c3ncccc32)c1C | 0.303% (inactive) | –
13 | Cc1ccc(-c2noc(CSc3nnc(-c4ccc(Cl)cc4)n3C)n2)cc1 | 4.15% (inactive) | –
14 | COC(=O)c1cnn(-c2ccc(C(=O)Nc3ccc(OC(F)(F)F)cc3)cc2)c1N | -0.598% (inactive) | –
15 | COc1ccc(-n2c(SC)nc3sc4c(c3c2=O)CCN(C(C)=O)C4)cc1 | 1.79% (inactive) | –
16 | O=C(NCc1ccccc1Cl)c1cccn1-c1nnc(N2CCCCC2)s1 | -1.65% (inactive) | –
17 | Cc1ccc(-n2ncc(C(=O)N(C)Cc3ccccc3)c2-n2cccc2)cc1 | 6.28% (inactive) | –
18 | COc1ccccc1NC(=O)c1cc(C2CC2)nc2c1c(C)nn2-c1ccc(C)cc1 | -5.07% (inactive) | –
19 | C/C(=N\NC(=O)c1ccc(CSc2nc(C)cc(C)n2)cc1)C1CCCCC1 | -16.1% (inactive) | –
20 | CCCCN(CC(=O)Nc1cccc(S(=O)(=O)N2CCCC2)c1)Cc1nc2ccccc2c(=O)[nH]1 | 8.32% (inactive) | –
21 | Cc1nn(-c2ccc(N3CCCCC3)nn2)c(C)c1CCC(=O)NCc1ccc(F)cc1 | 1.15% (inactive) | –
22 | CCCCN1CC(c2nc3ccccc3n2CCCCOc2ccc(C)cc2C)CC1=O (stereo not drawn) | -18.1% (inactive) | –
23 | O=C(CCOc1ccccc1)N(Cc1cccnc1)c1nc2ccc(Cl)cc2s1 | 18.2% (inactive) | –

Row | SMILES | activity change, negative = inhibition | Potency
24 | O=C(c1cccs1)c1cn(CCOc2ccc(Cl)cc2)c2ccccc12 | 0.0889% (inactive) | –
25 | CCN(CCCNC(=O)c1c(C)oc2ncn(CC(C)C)c(=O)c12)Cc1ccccc1 | 1.92% (inactive) | –
26 | CCSc1nnc2c(n1)OC(c1ccc(OCC(=O)O)cc1)Nc1ccccc1-2 (stereo not drawn) | -17.3% (inactive) | –
27 | CCOC(=O)c1cc(-c2ccc(OC)c(S(=O)(=O)Nc3ccc(OC)cc3OC)c2)on1 | 2.54% (inactive) | –
28 | Cc1cccc(CSc2nc3ccncc3n2CC(=O)N(C)C2CCCCC2)c1 | 0.871% (inactive) | –
29 | S=C(NCCc1ccccc1)NCc1ccccc1Cl | -14.8% (inactive) | –
30 | COc1ccc(-c2noc(CSc3nc4ccc(C)cc4[nH]3)n2)cc1 | 3.26% (inactive) | –
31 | O=c1c2ccccc2n(Cc2cccc(Cl)c2)c(=O)n1Cc1ccccc1 | 0% (inactive) | –
32 | Cc1c(C(=O)NCCN2CCOCC2)sc2nc(-c3ccc(F)cc3)cn12 | 7.28% (inactive) | –
33 | COc1ccccc1NC(=O)CN1C(=O)c2ccccc2Sc2ccc(C(=O)N3CCCC3)cc21 | 2.54% (inactive) | –
34 | CCOc1ccc(NC(=O)CN(Cc2ccccc2)S(=O)(=O)c2ccc(Cl)cc2)cc1 | 5.24% (inactive) | –
35 | COc1ccc(NC(=O)N2CCCn3nc(C)cc32)cc1OC | 1.04% (inactive) | –
36 | COc1ccc(NC(=O)Cn2c(=O)n(CCC(C)C)c(=O)c3cccnc32)cc1Cl | -15.9% (inactive) | –
37 | CCc1cccc(NC(=O)c2cc(-c3ccccc3)n[nH]2)c1 | 0.207% (inactive) | –
38 | N#C/C(=C\c1ccccc1F)c1nc2ccccc2c(=O)[nH]1 | 3.51% (inactive) | –
39 | COc1ccc(Cn2c(C(=O)O)c(CNCCc3cccs3)c3ccc(OC)cc32)cc1 | -17.4% (inactive) | –
40 | O=S(=O)([N-]c1nc2ccccc2nc1-[n+]1ccc(Cc2ccccc2)cc1)c1ccc(Br)s1 | – | 10 µM (active)
41 | O=C(CSc1cn(CC(=O)N2CCOCC2)c2ccccc12)Nc1ccccc1 | 1.07% (inactive) | –
42 | COc1ccccc1Nc1c2c(nc3ccc(NC(=O)/C=C/c4cc(OC)c(OC)c(OC)c4)cc13)CCCC2 | – | 4.47 µM (active)
43 | CCCC(=O)Nc1ccc2oc(-c3ccc(O)c(Br)c3)nc2c1 | 1.34% (inactive) | –
44 | COc1cccc(Cn2c(SCc3ccc(C(=O)N4CCC(C)CC4)cc3)nc3ccncc32)c1 | -1.45% (inactive) | –
45 | CCn1cc(C(=O)OCC(=O)Nc2cc(C)cc(C)c2)c(=O)c2ccc(C)nc21 | 1.31% (inactive) | –
46 | CCOc1ccc(C(NC(=O)c2cc(OC)c(OC)c(OC)c2)c2cc(Cl)c3cccnc3c2O)cc1 (stereo not drawn) | -29% (inactive) | –

Row | SMILES | activity change, negative = inhibition | Potency
47 | CCCCC(CC)CNC(=O)C1CCN(S(=O)(=O)c2cccc3nsnc23)CC1 (stereo not drawn) | 3.7% (inactive) | –
48 | Cc1ccc(-n2cnc3cc(C(=O)NCCC4=CCCCC4)ccc32)cc1Cl | -0.346% (inactive) | –
49 | CCOc1ccc(N2CC(c3nc4ccccc4n3CCOc3ccc(OC)cc3)CC2=O)cc1 (stereo not drawn) | -12% (inactive) | –
50 | CN(CC(=O)NCCN1CCOCC1)S(=O)(=O)c1ccc(F)cc1 | -3.23% (inactive) | –
51 | O=C(Nc1cccc(Cl)c1)c1csnn1 | 0.685% (inactive) | –
52 | Cc1nc2c(-c3ccccc3)c(C)nn2c(C)c1CCC(=O)NCCc1ccccc1 | 2.89% (inactive) | –
53 | COc1ccc(-c2noc(CSc3nc(C)cc(=O)[nH]3)n2)cc1OC | 4.68% (inactive) | –
54 | COC(=O)c1c(NC(=O)c2ccc(Cl)c(Cl)c2)sc2c1CCCC2 | -15.6% (inactive) | –
55 | Cc1ccc(NC(=O)C2CCN(S(=O)(=O)c3cc(-c4noc(C)n4)ccc3C)CC2)c(C)c1 | 1.29% (inactive) | –
56 | COc1ccc(C2NC(=O)N(C)C3=C2C(=O)N(c2ccc(C(=O)O)cc2)C3)cc1 (stereo not drawn) | 5.54% (inactive) | –
57 | Cc1ccc2oc3c(c(=O)c2c1)C(c1ccc([N+](=O)[O-])cc1)N(CCCN1CCOCC1)C3=O (stereo not drawn) | 3.33% (inactive) | –
58 | CC(C)Oc1c(Br)cc(Br)cc1/C=N/NC(N)=S | – | 2.51 µM (active)
59 | CCn1cc(C(=O)NCc2ccc(C)cc2)c(=O)c2cc(S(=O)(=O)N3CCc4ccccc4C3)ccc21 | -11.4% (inactive) | –
60 | COc1ccc(C(=O)CSc2c(C(C)C)cnc3c2c(=O)n(C)c(=O)n3C)cc1 | -5.41% (inactive) | –
61 | COc1ccc(NC(=O)CN2CCCN(Cc3ccccc3)S2(=O)=O)cc1 | 17.2% (inactive) | –
62 | Cc1cn(C)c(CC(=O)NCc2ccc(Cl)cc2)c1C(=O)O | -7.39% (inactive) | –
63 | Cc1cc(C)cc(NS(=O)(=O)c2ccc3[nH]cc(C(=O)N4CCCCC4)c(=O)c3c2)c1 | -4.69% (inactive) | –
64 | Cc1ccccc1-c1nc2cc(NC(=O)c3cccc(OCCC(C)C)c3)ccc2o1 | -0.847% (inactive) | –
65 | CCOc1ccc(S(=O)(=O)c2cn(Cc3ccc(OC)cc3)c3ccc(F)cc3c2=O)cc1 | 6.07% (inactive) | –
66 | O=C1/C(=C\c2ccc([N+](=O)[O-])cc2)CS(=O)(=O)C/C1=C/c1ccc([N+](=O)[O-])cc1 | – | 3.16 µM (active)
67 | CCCN(C(=O)Cn1cc(S(=O)(=O)N2CCN(c3ccccc3F)CC2)c2ccccc2c1=O)c1cccc(C)c1 | -2.03% (inactive) | –
68 | COc1cc(C(=O)N2CCN(C(=O)COc3cccc(C)c3)CC2)cc(OC)c1OC | -5.09% (inactive) | –
